Assay outcomes (PubChem BioAssay)
G9a inh: G9a (human) methyltransferase inhibition. Potency, µM (doses to about 102 µM), for inactives: at the highest dose activity, negative = inhibition, most hits filed as inhibitors. G9a H3K9 monomethylation, AlphaScreen, 2 h. Q96KQ7. hit rate 8.8% among 350,000; further: potency means the concentration at half of the fitted maximal effect; nearly all actives have a fitted effect of over 75% in size
Target sequence (Q96KQ7 913-1193 limits assumed): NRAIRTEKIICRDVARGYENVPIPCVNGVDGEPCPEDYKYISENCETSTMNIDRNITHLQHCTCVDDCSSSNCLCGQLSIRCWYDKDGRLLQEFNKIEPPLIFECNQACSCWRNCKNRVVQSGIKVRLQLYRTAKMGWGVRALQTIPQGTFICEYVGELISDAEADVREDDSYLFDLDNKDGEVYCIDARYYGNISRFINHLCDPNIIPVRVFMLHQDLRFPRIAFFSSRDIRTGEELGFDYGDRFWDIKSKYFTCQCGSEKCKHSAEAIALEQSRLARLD
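Enzyme 20 nM + cpd, 15 min RT; add b-H3K9 pep 500 nM / SAM 20 uM; 2 h RT; anti-H3K9me1 Ab 0.5 ug/mL + SA donor / anti-rabbit acceptor beads 20 ug/mL each, 10 min; AlphaScreen read.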
Tau ThT inhib: inhibitors of human tau fibril formation, thioflavin T binding | P10636 | recombinant tau K18 P301L, heparin-induced fibrillization, ThT fluorescence | Potency, µM (highest dose often 57.4 µM), for inactives: top-dose activity, negative = inhibition, actives largely listed as inhibitors | AID 1460 | hit rate 2.1% among 270,000; further: potency means the concentration at half of the fitted maximal effect; nearly all actives have a fitted effect of over 55% in size
Target sequence (P10636 561-689 P618L limits assumed): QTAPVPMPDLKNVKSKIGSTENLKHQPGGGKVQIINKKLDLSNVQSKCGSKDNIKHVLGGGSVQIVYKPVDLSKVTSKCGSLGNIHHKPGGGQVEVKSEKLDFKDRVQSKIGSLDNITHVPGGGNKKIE
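Using a mix of unlabeled (15 uM) and Alexa 594-labeled (0.24 uM) tau K18 P301L, heparin-triggered fibrillization over 6 hr at 37 C was scored by ThT fluorescence.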
Sfp PPTase inh: inhibitors of Bacillus subtilis Sfp phosphopantetheinyl transferase | Q9F4F7 | Biochemical Sfp PPTase activity, qHTS | Potency, µM, for the others: largest response in the series, negative = inhibition, most hits filed as inhibitors | hit rate 3.5% among 310,000;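 further: the enzyme is Sfp with the accession as filed and its product quenches rhodamine fluorescence; potency means the concentration at half of the fitted maximal effect; 0% = enzyme reaction without inhibitor and -100% = no enzyme wells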
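Fluorescence-quenching assay: 15 nM Sfp-PPTase preincubated 15 min at room temperature with compound, then 5 uM rhodamine-CoA and 12.5 uM BHQ-2-labelled YbbR peptide added. Fluorescence (ex 525/em 598 nm) read at start and after 30 min; difference gives rate.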
Tau fluor counter: counter-screen for tau fibril formation inhibitors | AID 1463 | hit rate 0.93% among 280,000 | tau K18 P301L (four-repeat tau fragment) Alexa594 fluorescence, heparin fibrillization | Potency, µM (series often up to 57.7 µM), for the others: top-dose activity change, negative = decrease; further: potency means the concentration at half of the fitted maximal effect; nearly all actives have a fitted effect of over 55% in size
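Human K18 P301L tau (15 uM unlabeled plus 0.24 uM Alexa 594-labeled, final) in 100 mM sodium acetate pH 7 was mixed with compound and 20 uM heparin and incubated 6 hr at 37 C.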
FBPA coupling cs: counter-screen for Giardia aldolase inhibitors: coupling enzyme system. coupling enzyme system counterscreen, AmpLite Red fluorescence. activity change, negative = inhibition, % at 58.2 µM, hits read low. hit rate 0.67% among 290,000. AID 2472; in the data active means activity change below about -30%
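Activity here indicates interference with the coupling reaction, not aldolase inhibition. Compounds at 57.5 uM final met coupling enzymes for 10 min at RT; substrate and AmpLite Red detection followed, with a 525/598 nm fluorescence read after 20 min.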
Tau FP inhib: blocks human tau fibril formation measured by polarization | hit rate 0.39% among 280,000 | P10636 | AID 1468 | Potency, µM (titrated, usually from 57.7 µM), without a hit: top-dose activity, negative = inhibition, most hits filed as inhibitors | K18 P301L tau heparin fibrillization, Alexa594 FP, 6 h; further: potency means the concentration at half of the fitted maximal effect; nearly all actives have a fitted effect of over 55% in size
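Recombinant K18 P301L […], labeled with Alexa 594 at 0.24 uM over 15 uM unlabeled; heparin inducer 20 uM final; 37 C, 6 hr; FP endpoint.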
Numbers without * were called inactive; ? = inconclusive; . = no result shown; ! = repeats disagree; [ ] = another dose, or the depositor's remark. In the library only some 11% were active in any assay of this set; here they are far more common. Unless noted, the call rests on the fitted dose curve; in most records, active means well fitted curve in the direction sought with a large enough effect; inconclusive means small, poorly fitted or top-dose-only effect, or another doubt; inactive means no such curve, though single readings can be large; an effect the other way counts as inactive or inconclusive. Unless noted, on the % scale 0 is the no-effect control and ±100 the full control effect.

SMILES	G9a inh	Tau ThT inhib	Sfp PPTase inh	Tau fluor counter	FBPA coupling cs	Tau FP inhib
CCc1ccccc1NC(=O)CCCn1c(=O)c2cccn2c2ccccc21	?	?	.	-19%	.	-2%
Oc1ccc(-c2nc3c4c(ncn3n2)-c2ccccc2CC42CCCC2)cc1	10%[59 µM]	5%	32%	?	-4	22µM*
O=C(NC(Cc1c[nH]c2ccccc12)C(=O)Nc1ccc(OC(F)(F)F)cc1)c1cccs1 (centres undefined)	-3%[59 µM]	-3%	22%	7.9µM*[quencher]	-1	?
CCOc1ccccc1NC(=O)c1ccc2c(Cl)c3c(nc2c1)CCCC3	0%[59 µM]	-7%	.	-4%	.	-9%
COc1cc(NC(=O)c2cc(C)no2)cc(OC)c1OC	4%	.	8%	.	0	.
COc1cc(OC)cc(-c2nnc(SCc3ccc(C(=O)O)cc3)o2)c1	40µM*	.	50µM*	.	11	.
Cc1c(Cl)sn(-c2ccc(Cl)cc2)c1=O	0.71µM*	14µM*	0.71µM*	-20%	7	?
COC(=O)c1cccc(NC(=O)N(C)CCc2c(C)nn(C)c2C)c1	-10%[59 µM]	-1%	.	-1%	.	0%
COc1ccccc1-c1nnc(SCC(=O)Nc2oc(C)c3c(C)n[nH]c(=O)c23)n1C	5µM*	.	.	.	.	.
CN1CCCN(Cc2nc(-c3cccc(C(F)(F)F)c3)no2)CC1	?	-13%	3%	-8%	0	-3%
CC(C)(C)OC(=O)N1CCCC1C(=O)NC1COC2CC(n3ccc(=O)[nH]c3=O)OC12 (centres undefined)	.	.	20%	.	4	.
CCC1CCCCN1Cc1ccc(N)cc1 (centres undefined)	-11%[0.501 µM]	7%	-5%	-1%	0	5%
N#Cc1c(N)sc(=S)c2c1CCN(Cc1ccccc1)C2	?	1.3µM*	3.5µM*	?	-59*	?
CCCc1cnc2c(c1SCc1cccc(F)c1)c(=O)n(C)c(=O)n2C	?	?	.	-18%	.	-10%
CC(=O)Nc1nonc1NC(=O)CSC1=NCCS1	56µM*	-17%	-6%	-8%	1	-3%
Cc1cc2nn(-c3ccc(F)cc3)nc2cc1N	1µM*	.	?	.	-9	.
O=[N+]([O-])c1ccccc1S(=O)(=O)Nc1ccc(S(=O)(=O)Nc2nccs2)cc1	45µM*	.	4%	.	-3	.
Cc1cc(Cl)c(OCCOCCN2CCN(C)CC2)c(Br)c1	?	.	?	.	-3	.
O=C(NNc1ccccc1[N+](=O)[O-])Nc1ccc(F)cc1	3.5µM*	-18%	-5%	-5%	-7	-13%
Cc1nc(N2CCCCC2)c2c(C)c(C(=O)Nc3ccc4c(c3)OCCO4)sc2n1	0%	.	-26%	.	-1	.
COc1ccc(C2C(C(C)=O)=C(O)C(=O)N2CCc2c[nH]c3ccccc23)cc1OC (centres undefined)	25µM*	-17%	-6%	-7%	1	0%
CCCc1cc(=O)oc2cc(OCC(=O)N3CCC(C(N)=O)CC3)ccc12	8%[12.7 µM]	.	5%	.	-2	.
COC(=O)N1CCC[C@@]2(CCN(C(=O)Nc3ccc(OC)cc3)C2)C1	5%[12.7 µM]	.	14%	.	-3	.
NC(=O)C1CCN(C2=C(Cl)C(=O)c3ccccc3C2=O)CC1	11µM*	13%	18µM*	3%	-51*	3%
CCC(CC)c1nn2c(=O)cc(COc3ccc(NC(=O)c4ccc(C)cc4)cc3)nc2s1	7%[59 µM]	?	.	-21%	.	-5%
SMILES	G9a inh	Tau ThT inhib	Sfp PPTase inh	Tau fluor counter	FBPA coupling cs	Tau FP inhib
COCCN(C(=S)Nc1cccc(C)c1)C(C)c1cccnc1 (centres undefined)	-33%	1%	5%	2%	-4	0%
Cc1ccc(C)c(NC(=O)Nc2cc3c(cc2N2CCCCC2)n(C)c(=O)n3C)c1	?	?	.	?	.	6%
Cc1ccc(C(=O)NC2CC3CCCC(C2)N3C(=S)NCc2ccco2)cc1 (centres undefined)	?	?	45µM*	-25%	2	-14%
CCN(CC)c1ccc(/C=N/n2c(=S)[nH]nc(C)c2=O)cc1	-42%	-10%	79µM*	-21%	-2	-3%
CCn1c(C(=O)NCCCN2CCc3ccccc3C2)cc2sccc21	?	-23%	-20%	-15%	-3	?
CCOCCCn1c(SCC(=O)NCc2ccco2)nc2c(sc3ccccc32)c1=O	-26%	?	22µM*	-25%	-2	-8%
Cc1nnc(C)c2c(C)n(C(C)c3ccccc3)c(C)c12 (centres undefined)	3%[59 µM]	-11%	?	1%	-33*	6%
CCOc1cc(/C=N/NC(=O)C(=O)N/N=C/c2ccc(O)c(OCC)c2)ccc1O	.	.	22%	.	-1	.
C=CCn1c(=S)[nH]c2scc(-c3ccc(C)o3)c2c1=O	50µM*	?	28µM*	-21%	5	4%
NC(=O)C1CCN(C(=O)c2ccc(-c3ccccc3Cl)o2)CC1	-2%[59 µM]	.	.	.	.	.
Cc1cccc(Cn2cnc3c(oc4ccccc43)c2=O)c1	12%[59 µM]	-2%	.	0%	.	1%
Cc1c(Cl)cnc(NC(=O)COC(=O)C2CC3CCCC(C2)C3=O)c1Cl (centres undefined)	-6%[12.7 µM]	.	.	.	.	.
COc1ccc(CC2(CO)CCN(Cc3ccc4nsnc4c3)CC2)cc1	-7%	-9%	10%	-15%	-1	-1%
C(=C\c1ccccc1)/C=N/Nc1nc2ccccc2[nH]1	?	7.9µM*	14µM*	?	1	11%
COc1ccccc1CNC(=O)COC(=O)Cn1cnc2ccccc21	-39%	-2%	15%	-3%	2	-1%
COc1ccc(-c2ccc(=O)n(CC(=O)Nc3cc(OC)ccc3OC)n2)cc1	-2%[59 µM]	3%	.	-3%	.	1%
CC1(c2ccccc2)CC(C)(C)N(C(=O)c2ccccc2Cl)c2ccccc21 (centres undefined)	-7%[59 µM]	-8%	.	-8%	.	-9%
CC(=O)N1c2ccc3ccccc3c2C2C=CCC2C1c1ccc(Br)cc1 (centres undefined)	?	-11%	-25%	-16%	-7	-12%
COc1ccc(-n2[nH]c(C)cc2=O)cc1	2%[2.33 µM]	?	-10%	?	-32*	?
O=C(Cc1ccccc1Cl)NC1(O)C(=O)c2ccccc2C1=O	56µM*	2.8µM*	7%	-29%	-6	?
Cc1cccc(NC(=O)Cn2nc(-c3ccco3)ccc2=O)c1C	?	.	-13%	.	-1	.
COc1cccc(NC(=S)/C(=C(\[O-])c2cc(C)n(-c3ccccc3F)c2C)[n+]2ccc(N(C)C)cc2)c1	35µM*	?	-16%	-14%	-4	-2%
Clc1cccc(N2CCN(c3nc4ccccc4n4nnnc34)CC2)c1	108%[59 µM]	?	.	?	.	7%
